Results as given in PubChem BioAssay.
Activity calls are given as the source filed them.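 How the source made its calls: active means at least 20% inhibition of 6-phosphogluconate dehydrogenase activity; inactive means the rest.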 Where a SMILES comes first, the peptide text is derived from it. [ ]: non-standard residue; d: D form. The star is where a group is joined. NHCH2CH2OH = OCCN*; For = O=C*

molecular target: 6-phosphogluconate dehydrogenase, decarboxylating (Homo sapiens) (UniProt P52209); experiment: 6PGD enzyme inhibitors, primary screen, biochemical, human, recombinant enzyme, NADPH absorbance (AID 1159550); settings: recombinant 6PGD, NADPH absorbance 341 nm; at 10 µM; hits give high values
Sequence (P52209 whole entry, looked up): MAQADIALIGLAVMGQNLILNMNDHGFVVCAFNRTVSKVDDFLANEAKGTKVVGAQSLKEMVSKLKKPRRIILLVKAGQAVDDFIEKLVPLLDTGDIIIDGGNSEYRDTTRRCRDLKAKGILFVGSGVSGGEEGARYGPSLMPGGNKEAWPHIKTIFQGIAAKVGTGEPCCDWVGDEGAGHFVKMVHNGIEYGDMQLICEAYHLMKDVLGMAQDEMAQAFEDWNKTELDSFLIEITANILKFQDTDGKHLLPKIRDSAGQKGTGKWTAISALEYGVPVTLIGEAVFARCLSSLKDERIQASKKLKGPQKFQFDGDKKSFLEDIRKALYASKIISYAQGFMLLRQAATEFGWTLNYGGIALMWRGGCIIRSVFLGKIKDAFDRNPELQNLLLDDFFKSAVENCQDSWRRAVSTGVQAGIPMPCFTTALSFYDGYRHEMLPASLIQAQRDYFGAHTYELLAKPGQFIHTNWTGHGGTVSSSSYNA

| Compound | inhibition |
| --- | --- |
| C/C=C(\C)C(=O)O[C@@H]1[C@@H]2C=C3[C@@H]4CC(=O)O[C@@H](C5=CC(O)OC5=O)[C@]4(C)CC[C@@H]3[C@@](C)(C2=O)[C@@H]([C@@H](O)C(=O)OC)C1(C)C (stereo partly drawn) | 0.726% (inactive) |
| CO[C@H]1C[C@H](O[C@H]2[C@H](C)[C@@H](O[C@@H]3O[C@H](C)C[C@H](N(C)C)[C@H]3OC(C)=O)[C@@H](C)C[C@@]3(CO3)C(=O)[C@H](C)[C@H](OC(C)=O)[C@@H](C)[C@@H](C)OC(=O)[C@@H]2C)O[C@@H](C)[C@@H]1OC(C)=O | -13% (inactive) |
| CC[C@H](C(=O)[C@@H](C)[C@@H](O)[C@H](C)[C@@H]1O[C@@H]([C@@H](CC)C(=O)O)[C@@H](C)C[C@@H]1C)[C@H]1O[C@]2(C=C[C@@H](O)[C@]3(CC[C@@](C)([C@H]4CC[C@](O)(CC)[C@H](C)O4)O3)O2)[C@H](C)C[C@@H]1C | -15.5% (inactive) |
| NCCCC[C@H](N)C(=O)N[C@@H](Cc1ccccc1)C(=O)N[C@@H](Cc1ccc(O)cc1)C(=O)O (H-Lys-Phe-Tyr-OH) | 6.75% (inactive) |
| CC1(C)C=CC(=O)[C@]2(C)[C@H]3CC[C@@]4(C)[C@H](c5ccoc5)OC(=O)[C@H]5O[C@]54[C@]3(C)C(=O)C[C@@H]12 | -8.35% (inactive) |
| CCOc1ccc(C(=O)c2cc(O)c(OC)c(OC)c2O)cc1 | 0.271% (inactive) |
| COC(=O)C[C@H]1C(C)(C)C(OC(C)=O)[C@]2(O)C=C3C4CC(=O)O[C@@H](c5ccoc5)[C@]4(C)CCC3[C@@]1(C)C2=O (stereo partly drawn) | -4.04% (inactive) |
| COc1cc(O)cc(/C=C/c2ccccc2)c1 | 10.9% (inactive) |
| Cn1nnnc1SCC1=C(C(=O)O)N2C(=O)[C@@H](NC(=O)[C@@H](O)c3ccccc3)[C@H]2SC1 | 0.99% (inactive) |
| COC(=O)C[C@H]1C(C)(C)C2(Cl)O[C@@]34CC2C(=O)[C@]1(C)C3CC[C@]1(C)C4=CC(=O)O[C@H]1c1ccoc1 (stereo partly drawn) | 6.04% (inactive) |
| COc1cc2c(cc1-c1coc3c4c(c(OC)cc3c1=O)OC(C)(C)C=C4)OCO2 | 8.44% (inactive) |
| COc1ccc2c(c1)O[C@@H]1c3ccc(OC)cc3OC[C@H]21 | 0.294% (inactive) |
| C[C@H](CCC(=O)O)C1CC[C@H]2[C@@H]3CC[C@H]4C[C@H](O)CC[C@]4(C)[C@H]3C[C@H](O)[C@]12C (stereo partly drawn) | -1.43% (inactive) |
| O[C@@H]1[C@@H](O)[C@@H]2OC[C@@H](O2)[C@H]1O | -10.4% (inactive) |
| CC1(C)C(=O)C2OC2C2(C)C1CC(=O)C1(C)C2CCC2(C)C(c3ccoc3)OC(=O)C3OC321 (stereo not drawn) | 2.22% (inactive) |
| CC[C@@H](CC[C@@H](C)[C@H]1CC[C@H]2[C@@H]3CC=C4C[C@@H](O)CC[C@]4(C)[C@H]3CC[C@]12C)C(C)C | 10.4% (inactive) |
| NCCCC(N)CC(=O)NCC1NC(=O)C(CO)NC(=O)C(N)CNC(=O)C(C2CCNC(N)=N2)NC(=O)/C(=C/NC(N)=O)NC1=O (stereo not drawn) | -0.986% (inactive) |
| CC(C)C[C@@H](NC(=O)[C@H](C)NC(=O)CNC(=O)[C@@H](NC=O)C(C)C)C(=O)N[C@@H](C)C(=O)N[C@@H](C(=O)N[C@H](C(=O)N[C@H](C(=O)N[C@@H](Cc1c[nH]c2ccccc12)C(=O)N[C@H](CC(C)C)C(=O)N[C@@H](Cc1c[nH]c2ccccc12)C(=O)N[C@H](CC(C)C)C(=O)N[C@@H](Cc1c[nH]c2ccccc12)C(=O)N[C@H](CC(C)C)C(=O)N[C@@H](Cc1c[nH]c2ccccc12)C(=O)NCCO)C(C)C)C(C)C)C(C)C (For-VGA[dL]A[dV]VVW[dL]W[dL]W[dL]W-NHCH2CH2OH) | 10.9% (inactive) |
| CCC(C)C(N)C1=NC(C(=O)NC(CC(C)C)C(=O)NC(CCC(=O)O)C(=O)NC(C(=O)NC2CCCCNC(=O)C(CC(N)=O)NC(=O)C(CC(=O)O)NC(=O)C(Cc3cnc[nH]3)NC(=O)C(Cc3ccccc3)NC(=O)C(C(C)CC)NC(=O)C(CCCN)NC2=O)C(C)CC)CS1 (stereo not drawn) | -5.55% (inactive) |
| CC(C)C[C@H](NC(=O)OCC1c2ccccc2-c2ccccc21)C(=O)O | 2.94% (inactive) |
| Oc1ccc2c(c1)OC(c1ccc(O)c(O)c1)C(O)C2 (stereo not drawn) | 6.96% (inactive) |
| N[C@@H](COCc1ccccc1)C(=O)O | 3.6% (inactive) |
| CC(=O)OCC(=O)[C@@]1(O)CC[C@H]2[C@@H]3CC[C@@H]4C[C@H](OC(C)=O)CC[C@]4(C)[C@H]3C(=O)C[C@@]21C | 4.42% (inactive) |
